# Experimental data reported in ChEMBL document CHEMBL3988442, “University of Dundee, Small-Polar-MMV Screening Library” (2021).
# The whole screen tested about 69,000 compounds, of which about 950 (1.4%) showed an effect of 50% or more. The entries come from a sample that favours strong results as a whole.
# Tested on: Mycobacterium tuberculosis
# Assay: Cornell M. t heat shock assay; also: in the data most compounds retested in dose-response had high values
# Type: functional, organism-based
# Design: dose or concentration left out as unconfirmed
row,SMILES,Percent Effect
1,O=C(c1ccc(-c2cccc3c2CCNC3)o1)N1CCCC1,54.8%
2,O=C(Nc1ccccn1)C1(n2cnnn2)CCCCC1,4.562%
3,CCC(CN1CCCC1)NC(=O)C1(c2cccc(F)c2)CC1.O=C(O)CC(O)(CC(=O)O)C(=O)O (configuration not stated),-3.287%
4,CC(NCCn1c(=O)oc2ccccc21)c1ccccn1 (configuration not stated),5.47%
5,CNS(=O)(=O)c1cccc(S(=O)(=O)Nc2ncc(C)s2)c1,68.64%
6,O=C(O)CC(O)(CC(=O)O)C(=O)O.OC1CCCN(Cc2ccnc(-c3cccnc3)n2)C1 (configuration not stated),-5.175%
7,Cc1ccc(CN2CCn3c(CN4CCN(C)CC4)cnc3C2C)s1.O=C(O)C(F)(F)F.O=C(O)C(F)(F)F.O=C(O)C(F)(F)F (configuration not stated),-29.44%
8,CN(Cc1cccnc1)[C@@H]1CN(C(=O)c2ccno2)[C@@H]2CCCO[C@H]12.O=C(O)C(F)(F)F.O=C(O)C(F)(F)F,0.2387%
9,Cc1cnn(CC2CCCN2Cc2nc3ccccc3c(=O)[nH]2)c1 (configuration not stated),89.62%
10,CCc1cc2cc(OC)c(OC)cc2nc1SCCN1CCCCC1.Cl,-12.6%
11,Cc1ccccc1-n1cc(-c2ccnc(N3CCCC(CN)C3)n2)cn1 (configuration not stated),6.089%
12,CCCc1nc(NCCCOC)c2c(n1)c(C)nn2CC,-13.02%
13,CC(=O)N[C@@H]1CN(C(=O)c2cccc(C(F)(F)F)c2)C[C@H]1O,-5.977%
14,CC(C)(C)C(=O)NC(c1nccs1)C1CCN(CC2CCCCC2)CC1.Cl (configuration not stated),4.524%
15,CSc1ccc(-c2cc(CN)nc3ccnn23)cc1.Cl,4.059%
16,Cc1nc(Nc2nnc(C)s2)cc(C2CCCN2C2CCCC2)n1 (configuration not stated),-11.05%
17,Cc1nc(NC2CCCC2)c2c(n1)c(C)nn2C,15.85%
18,Cc1nc(CN2CCOCC3(CCN(c4cnccn4)CC3)C2)cs1.O=C(O)C(F)(F)F,-3.315%
19,CNc1nc(C)cc(NCc2cc(C)cc3c(C)c(C)[nH]c23)n1,64.43%
20,CS(=O)(=O)N1CCc2ccc(=O)n(CCN3CCCC3)c2CC1.O=C(O)C(F)(F)F,21.99%
21,Cl.O=C(O)CN1CCC(C(F)(F)F)CC1,11.41%
22,Cc1cccc(NC(=O)c2csc(NCC(C)C)n2)n1,-0.3454%
23,COCCNC(=O)C(C)N1CCN(C)CC1.O=C(O)C(=O)O (configuration not stated),1.358%
24,Cn1nc(CN2CCCCC(N)C2)c2c(Cl)cccc21 (configuration not stated),-3.376%
25,COCC(C)NCc1ccc2[nH]c(C)c(C)c2c1 (configuration not stated),-11.87%

row,SMILES,Percent Effect
1,Cc1cc(F)ccc1N1CCC(N2C[C@@H](CN(C)C)[C@@H](CO)C2)CC1,101.8%
2,c1ccc(O[C@H]2COCCN(Cc3cccc4c3OCO4)C2)cc1,-21.01%
3,Cc1ccc(CN2CCOC3(CCN(CC4CCOC4)CC3)C2)cc1.O=C(O)C(F)(F)F.O=C(O)C(F)(F)F (configuration not stated),35.27%
4,CNC(=O)[C@H]1CO[C@H]2CCN(Cc3ccc4ccccc4n3)C[C@H]2C1.O=C(O)C(F)(F)F.O=C(O)C(F)(F)F,-6.104%
5,Cc1cc(C2CCCN(CC(=O)N3CCc4ccccc43)C2)n[nH]1 (configuration not stated),-11.71%
6,Cc1sc(NC(=O)CN(C)CCOc2cccc(F)c2)c(C)c1C,3.214%
7,COCCN1C[C@H]2CC[C@@H]1CN(Cc1cc(=O)c3cc(C)ccc3[nH]1)C2,51.84%
8,CN(C)CCNC(=O)c1ccc2ccc(N(C)CC3CC3)n2c1,-34.83%
9,CCN1C[C@H]2C[C@H](C(=O)NCc3cccnc3)[C@@H](C1)O2,-4.927%
10,Cc1cccc(CN2CCc3nnc(CN4CCCCC4)n3CC2)n1.O=C(O)C(F)(F)F.O=C(O)C(F)(F)F,-5.727%
11,CN1CC(=O)N(c2cnn(C)c2)CC12CCN(CC1CC1)C2.O=C(O)C(F)(F)F.O=C(O)C(F)(F)F (configuration not stated),-40.13%
12,CC(C)CCC1=NC2(CCN(C(=O)N3CCN(C)CC3)CC2)C(=O)N1,15.27%
13,Cc1nc(CN(C)C2CCN(Cc3ccno3)C2)no1 (configuration not stated),-9.493%
14,CN(C)C(=O)CN1CCCC2(CCN(c3ccsc3)C2=O)C1.O=C(O)C(F)(F)F (configuration not stated),-10.79%
15,Cc1noc(C(C)NC(=O)[C@@H](C)NC(=O)OC(C)(C)C)n1 (some centres not stated),4.198%
16,N#Cc1ccc(N2CCCC3(CCC(=O)N3CC3CC3)CC2)nc1.O=C(O)C(F)(F)F (configuration not stated),42.6%
17,O=C(NCC1CC1)C12CC(CN1Cc1nccs1)C2,54.2%
18,CN(C)C(=O)N1C[C@@H]2CC[C@H](C1)N(C(=O)c1cccc(N(C)C)c1)C2,-44.86%
19,COCCn1ccnc1CN(Cc1ccccn1)Cc1sccc1C,88.17%
20,Cc1cccc(CN2CCc3nnc(CO)n3CC2)n1.O=C(O)C(F)(F)F,-11.61%
21,Cc1ccc(CN(C)C(=O)c2n[nH]c(N)c2-c2ccccc2)o1,-6.81%
22,CN(Cc1ccc(-n2cccn2)cc1)C[C@@H]1CCCN2CCCC[C@H]12,-24.54%
23,COCCNC(=O)Cn1c(C)cc2nc(SC)n(CC(C)C)c(=O)c21,-7.488%
24,Cc1csc(NC(=O)c2cnc(C3CCNCC3)cn2)n1.Cl,-24.76%
25,COc1ccc2c(c1)CN(Cc1nc3ccsc3c(=O)[nH]1)CC2,63.99%

row,SMILES,Percent Effect
1,CCCc1nc(CNC(C)Cn2cccn2)cs1 (configuration not stated),69.81%
2,COc1ccccc1N1CCN(Cc2ncc(C)c(OC)c2C)CC1=O,18.05%
3,Clc1ccccc1C1(c2ccnc(C3CCCC3)n2)CCNCC1,57.06%
4,Cc1cc(C)cc(CNC(C)c2c(C)nn(C)c2C)c1 (configuration not stated),-33.33%
5,Cc1noc(C)c1CN1CCC2(CC1)NC(=O)CC2c1ccccc1.O=C(O)C(F)(F)F (configuration not stated),5.51%
6,COc1c(C2CCCN2CC(=O)Nc2nc(C)cs2)c(C)nn1C (configuration not stated),75.33%
7,CN1Cc2ccccc2N(CC(O)C(F)(F)F)CCC1=O (configuration not stated),42.32%
8,NC(=O)Cn1c(SCc2noc(-c3ccsc3)n2)nnc1C1CC1,-1.649%
9,Cc1ccc(N2CCC(N3C[C@@H](CN(C)C)[C@@H](CO)C3)CC2)cc1,-10.07%
10,COc1cccc(CNC2CCCOc3cc(C)ccc32)n1 (configuration not stated),-23.35%
11,CCCC(=O)NC1CCc2c(ccc(=O)n2Cc2csc(C)n2)C1.O=C(O)C(F)(F)F (configuration not stated),46.41%
12,COCCC(=O)NC1CCN(CC2(c3cccc(F)c3)CCCC2)CC1.Cl,23.79%
13,CN(C)S(=O)(=O)NCc1nc(-c2cccc(F)c2)c(-c2ccccn2)[nH]1,62.81%
14,Cc1nc(C2(O)CCCNCC2)sc1CCOc1ccccc1F.Cl (configuration not stated),-4.166%
15,Cc1nc(CN2CCO[C@H]3[C@@H](OCc4cccnc4)CC[C@@H]32)cs1.O=C(O)C(F)(F)F.O=C(O)C(F)(F)F,-27.98%
16,CNC(=O)[C@@H]1C[C@H]2CN(Cc3nccs3)C[C@H]2N1C.O=C(O)C(F)(F)F.O=C(O)C(F)(F)F,-19.94%
17,O=C(O)C(F)(F)F.c1ccc(N2CCCC3(CCN(Cc4ccsc4)C3)C2)nc1 (configuration not stated),-1.694%
18,O=C(O)C(F)(F)F.O=C(c1cccnc1)N1CCC2(CCN(C(=O)c3ccco3)CC2)C1,23.94%
19,CCn1cc(CNc2ccc(Br)c(OC)c2)cn1,-14.65%
20,Cc1cc(NC(=O)C(C)N2CCCN(c3nccs3)CC2)on1 (configuration not stated),10.96%
21,Cc1ccsc1CN(Cc1cccnc1)C1CC(C)(C)NC(C)(C)C1.O=C(O)CC(O)(CC(=O)O)C(=O)O,-32.2%
22,Cc1nc(N2CCC(O)(c3ccccc3)CC2)c2c(C)nn(C)c2n1,12.95%
23,CN(C)CCN1CCCC12CCN(C(=O)c1ccoc1)CC2.O=C(O)C(F)(F)F.O=C(O)C(F)(F)F,-7.317%
24,Cc1nc(C)n(CC2CCCN2Cc2ncc(C(C)(C)C)o2)n1 (configuration not stated),8.269%
25,O=C(Cc1ccccc1)N1CC[C@H]2[C@@H]1CCC(=O)N2Cc1ccncc1.O=C(O)C(F)(F)F,-22.84%

row,SMILES,Percent Effect
1,CC(C)(C(=O)NCC(N)=O)c1ccccc1F,8.109%
2,Cc1ccc(Cl)cc1N1CCC(CNC(=O)CCn2ccnc2)C1 (configuration not stated),172.3%
3,Cc1cccc(CN2CCC3(CC2)CN(c2cnn(C)c2)C(=O)CO3)n1.O=C(O)C(F)(F)F,-22.92%
4,CC(c1cn2ccsc2n1)N1Cc2ncccc2C1=O (configuration not stated),-27.43%
5,CC(C)C(=O)Nc1cc(C(=O)NC2CC(C)(C)NC(C)(C)C2)nn1C,-49.16%
6,Cc1cccc(CN2C[C@@H]3COC[C@]3(CNC(=O)c3ccccc3)C2)n1.O=C(O)C(F)(F)F.O=C(O)C(F)(F)F,-15.75%
7,CN(C)C(CNC(=O)c1cc2c([nH]c1=O)CCCC2=O)c1ccsc1 (configuration not stated),-5.178%
8,COCCC(C)NS(=O)(=O)c1ccc(C)c(N(C)C)c1 (configuration not stated),1.91%
9,CN1CCCCC1c1ncc2c(n1)CCN(Cc1ccccc1Cl)C2 (configuration not stated),87.15%
10,O=C(O)C(F)(F)F.O=C1COC2(CCN(c3ncccn3)CC2)CN1,-4.23%
11,CCNC(=O)NCc1nn(CCN2CCCC2)c(=O)c2ccccc12,41.46%
12,Cc1cnn(CC(C)NCc2nc(-c3ccsc3)oc2C)c1 (configuration not stated),59.87%
13,Cn1ccc(C(=O)N2CCC[C@]3(C[C@@H](OCc4ccccn4)CO3)C2)n1.O=C(O)C(F)(F)F,-3.608%
14,Cc1ccc(-c2nc(CN3CCOC(Cn4cccn4)C3)no2)cc1 (configuration not stated),60.58%
15,CCOC(=O)N1CC(=O)N(Cc2cccc(OC)c2OC)CC(O)C1 (configuration not stated),45.58%
16,O=C(NCCc1ccccn1)C1(n2cnnn2)CCCCC1,-1.374%
17,CN(C)CCN1CCC2(CCN(C(=O)c3cccc(F)c3)CC2)C1=O.O=C(O)C(F)(F)F,-26.99%
18,CCc1cnc(CN(C)C2CCN(CC(=O)Nc3nccs3)C2)o1 (configuration not stated),61.16%
19,Nc1cc(N2CCCC(COc3ccc(F)cc3)C2)nc(N)n1 (configuration not stated),0.7864%
20,CC(C)(C)c1cnc(CNCC2CCCN2c2cccnn2)o1 (configuration not stated),-26.2%
21,COc1c(CNC(c2ccccc2)c2ccc(F)cc2)c(C)nn1C (configuration not stated),-7.995%
22,CCCc1nnc(C(=O)N(C)Cc2ccc(OC)cc2)o1,-0.8003%
